Mtb FBA inh: Mtb FBA enzyme inhibitors, primary screen, biochemical, fluorescence, strain H37Rv; Fructose-bisphosphate aldolase (Mycobacterium tuberculosis (strain ATCC 25618 / H37Rv)), …; purified M. tuberculosis FBA, fluorescence read-out; inhibition, % at 1 µM; 2.3% of 360,000 active; in the data active means inhibition above about 27%;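 further: 0% = vehicle and 100% = reference inhibitor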
Anthrax LF inh2: Bacillus anthracis LF protease inhibitors, primary screen, biochemical, multiplex microsphere, MLPCN library. AID 588501, 2011. 0.12% of 360,000 active. multiplex microsphere protease cleavage assay. Lethal factor (Bacillus anthracis), P15917. inhibition, % at 10 µM; further: plate controls were buffer without enzyme for full effect and enzyme alone for no effect
Target sequence (P15917 whole entry, looked up): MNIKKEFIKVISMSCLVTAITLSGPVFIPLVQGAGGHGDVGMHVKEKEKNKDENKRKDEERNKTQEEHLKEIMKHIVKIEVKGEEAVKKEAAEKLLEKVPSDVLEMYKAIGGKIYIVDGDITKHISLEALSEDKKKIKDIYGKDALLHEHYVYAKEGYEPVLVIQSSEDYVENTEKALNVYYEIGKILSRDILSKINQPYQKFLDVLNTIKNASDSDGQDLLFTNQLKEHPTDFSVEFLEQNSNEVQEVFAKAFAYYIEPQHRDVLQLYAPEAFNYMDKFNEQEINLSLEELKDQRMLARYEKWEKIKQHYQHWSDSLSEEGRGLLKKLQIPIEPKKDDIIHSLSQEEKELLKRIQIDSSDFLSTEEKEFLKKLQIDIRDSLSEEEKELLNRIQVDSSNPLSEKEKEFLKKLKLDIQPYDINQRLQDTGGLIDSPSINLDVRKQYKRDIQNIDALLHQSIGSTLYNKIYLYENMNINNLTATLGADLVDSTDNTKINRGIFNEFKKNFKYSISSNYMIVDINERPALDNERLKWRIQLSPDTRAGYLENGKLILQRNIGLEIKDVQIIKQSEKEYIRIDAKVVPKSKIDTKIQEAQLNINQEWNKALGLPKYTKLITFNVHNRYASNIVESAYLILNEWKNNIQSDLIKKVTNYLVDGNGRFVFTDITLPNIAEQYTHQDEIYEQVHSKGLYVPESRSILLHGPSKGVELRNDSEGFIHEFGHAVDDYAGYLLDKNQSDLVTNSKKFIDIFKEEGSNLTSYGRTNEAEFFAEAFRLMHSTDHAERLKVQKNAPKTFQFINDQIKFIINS
GDH-TPI counter: GDH-TPI coupling enzyme inhibitors, primary screen, artefact control for M. tuberculosis FBA inhibitor project, biochemical, absorbance, full deck; GDH-TPI coupled enzyme counterscreen, NADH absorbance; inhibition, % at 4.8 µM; 1.2% of 360,000 active; AID 588335, 2011; in the data active means inhibition above about 30%;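 further: 0% = DMSO wells and 100% = wells lacking the enzyme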
Bead autofluor: compound fluorescence in toxin protease inhibitor counterscreen; 3.1% of 360,000 active; fluorescence intensity (test concentration not listed); compound autofluorescence counterscreen, microsphere flow cytometry; active compounds read high; AID 624483; in the data active means fluorescence intensity above about 16000; inconclusive means no clear call, values can overlap the other calls
BoNT F protease: BoNT/F light chain protease inhibitors, primary screen, biochemical, flow cytometry, MLPCN library. Botulinum neurotoxin type F light chain protease (Clostridium botulinum). Multiplex microsphere protease cleavage assay. inhibition, % at 10 µM. 0.22% of 360,000 active. AID 588497, 2011; in the data active means inhibition above about 35%, passing the limit was not always enough; inconclusive means no clear call, values can overlap the other calls; further: plate controls were buffer without enzyme for full effect and enzyme alone for no effect
BoNT A protease: BoNT/A light chain protease inhibitors, primary screen, biochemical, flow cytometry, MLPCN library | inhibition, % at 10 µM | Botulinum neurotoxin type A light chain protease (Clostridium botulinum A str. ATCC 3502) | multiplex microsphere protease substrate cleavage | AID 588499, 2011 | 0.17% of 360,000 active; further: plate controls were buffer without enzyme for full effect and enzyme alone for no effect
* marks the source's active call; other numbers are inactive results. An excerpt weighted towards active compounds, which were near 6.6% of everything screened. Unless noted, no stated cut-off is given here; in the data, active means inhibition above about 30%; inconclusive means no clear call, values can overlap the other calls; inactive means below that.

Results for O=C(NCC1CCCO1)c1cc2ccccc2nc1Cl (stereo unspecified) ?
Mtb FBA inh: 1; Anthrax LF inh2: -3; GDH-TPI counter: 1; Bead autofluor: 3270; BoNT F protease: -5; BoNT A protease: 0

Results for CC1CCc2[nH]nc(C(=O)O)c2C1 (stereo unspecified) ?
Mtb FBA inh: 0; Anthrax LF inh2: -8; GDH-TPI counter: 16; Bead autofluor: 20725*; BoNT F protease: 3; BoNT A protease: 2

How did CC1CCN(c2ccc3nnc(CCC(=O)N4CCCCC4)n3n2)CC1 do in these assays?
Mtb FBA inh: 4; Anthrax LF inh2: -3; GDH-TPI counter: -6; Bead autofluor: 5719; BoNT F protease: 3; BoNT A protease: 2

What do the screens show for `COc1ccc(-c2cc3nc4c(c(N5CCC6(CC5)OCCO6)n3n2)CCC4)cc1`?
Mtb FBA inh: -2; Anthrax LF inh2: 0; GDH-TPI counter: 0; Bead autofluor: 2632; BoNT F protease: 6; BoNT A protease: 0

How did CCOC(=O)C1=C(C)NC(SC(C)=O)=NC1c1ccc(OC(C)=O)c(OC)c1 (stereo unspecified) do in these assays?
Mtb FBA inh: 4; Anthrax LF inh2: -5; GDH-TPI counter: 36*; Bead autofluor: 4349; BoNT F protease: -7; BoNT A protease: 1

What do the screens show for `Cc1cc(C)n2nc(SCC(=O)Nc3ccccc3)nc2n1`?
Mtb FBA inh: -2; Anthrax LF inh2: -2; GDH-TPI counter: -4; Bead autofluor: 4384; BoNT F protease: -4; BoNT A protease: -2

Results for CCOc1ccc(NS(=O)(=O)c2ccc(NS(=O)(=O)c3ccccc3)cc2)cc1 ?
Mtb FBA inh: 0; Anthrax LF inh2: 2; GDH-TPI counter: 5; Bead autofluor: 8285; BoNT F protease: -10; BoNT A protease: -1

Results for COc1ccc(Cl)cc1Nc1cc(C)nc2ccccc12 ?
Mtb FBA inh: 0; Anthrax LF inh2: -8; GDH-TPI counter: 3; Bead autofluor: 3472; BoNT F protease: inconclusive; BoNT A protease: 0

How did CCOC(=O)c1c(NC(=O)Nc2cccc(Cl)c2)sc(C)c1C do in these assays?
Mtb FBA inh: 5; Anthrax LF inh2: -5; GDH-TPI counter: -9; Bead autofluor: 23460*; BoNT F protease: -4; BoNT A protease: -2

How did C=CCOc1ccc(/C=N/NC(=O)c2cc3c(OC)cc(OC)cc3[nH]2)cc1 do in these assays?
Mtb FBA inh: 9; Anthrax LF inh2: -8; GDH-TPI counter: 32*; Bead autofluor: 4091; BoNT F protease: -12; BoNT A protease: -3

How did C#CCn1cc(/C=C2\NC(=O)NC2=O)c2ccccc21 do in these assays?
Mtb FBA inh: -3; Anthrax LF inh2: 4; GDH-TPI counter: 15; Bead autofluor: 3633; BoNT F protease: -4; BoNT A protease: 0

Results for CN(C)c1nc(N)c([N+](=O)[O-])c(NCc2ccccc2)n1 ?
Mtb FBA inh: 0; Anthrax LF inh2: 0; GDH-TPI counter: 42*; Bead autofluor: 9359; BoNT F protease: -8; BoNT A protease: -1

Results for CCOC(=O)C(/C=C(\C#N)C(=O)OCC)=C(/N)N1CCN(c2c(C)cccc2C)CC1 ?
Mtb FBA inh: 4; Anthrax LF inh2: 0; GDH-TPI counter: 50*; Bead autofluor: 3245; BoNT F protease: -10; BoNT A protease: 1

How did O=C(OC1CCN(c2ncc(C(F)(F)F)cc2Cl)CC1)c1ccccc1 do in these assays?
Mtb FBA inh: 2; Anthrax LF inh2: -3; GDH-TPI counter: 2; Bead autofluor: 22198*; BoNT F protease: 0; BoNT A protease: 1

What do the screens show for `O=C(Nc1ccc(C(=O)N2CCOCC2)cc1)c1ccccc1Cl`?
Mtb FBA inh: -1; Anthrax LF inh2: -4; GDH-TPI counter: 1; Bead autofluor: 3907; BoNT F protease: -6; BoNT A protease: 0

How did CS(=O)(=O)c1ccc(N2CCN(C3CC(=O)NC3=O)CC2)cc1 (stereo unspecified) do in these assays?
Mtb FBA inh: 1; Anthrax LF inh2: -1; GDH-TPI counter: -7; Bead autofluor: 2732; BoNT F protease: -4; BoNT A protease: 0

What do the screens show for `O=c1cc(-c2ccccc2)oc2ccc(Cl)cc12`?
Mtb FBA inh: 2; Anthrax LF inh2: -1; GDH-TPI counter: 0; Bead autofluor: 3900; BoNT F protease: -5; BoNT A protease: 0

Results for Cc1cc(N2C(=O)C(O)=C(C(=O)c3cccs3)C2c2ccccc2)no1 (stereo unspecified) ?
Mtb FBA inh: 0; Anthrax LF inh2: -2; GDH-TPI counter: 20; Bead autofluor: 17508*; BoNT F protease: -7; BoNT A protease: -3

Results for CCOC(=O)c1cnn2c1[nH]c(=O)c1ccccc12 ?
Mtb FBA inh: 30*; Anthrax LF inh2: -1; GDH-TPI counter: 9; Bead autofluor: 2474; BoNT F protease: -21; BoNT A protease: -1

Results for Cc1ccc(NC(=O)CC2SC3=NCCCN3C2=O)c(C)c1 (stereo unspecified) ?
Mtb FBA inh: 1; Anthrax LF inh2: 1; GDH-TPI counter: 6; Bead autofluor: 4709; BoNT F protease: 21; BoNT A protease: 1

What do the screens show for `Cc1csc(NC(=O)/C=C/c2ccc3c(c2)OCO3)n1`?
Mtb FBA inh: -1; Anthrax LF inh2: 3; GDH-TPI counter: 35*; Bead autofluor: 2101; BoNT F protease: -3; BoNT A protease: 0

What do the screens show for `Nc1nc(CN2CCN(Cc3ccccc3)CC2)nc(Nc2ccc3c(c2)OCCO3)n1`?
Mtb FBA inh: -5; Anthrax LF inh2: -2; GDH-TPI counter: 0; Bead autofluor: 4413; BoNT F protease: -7; BoNT A protease: 1

What do the screens show for `CCOC(=O)C(C)Sc1cc(CS(=O)(=O)c2ccccc2)nc(-c2ccccc2)n1` (stereo unspecified)?
Mtb FBA inh: -2; Anthrax LF inh2: -3; GDH-TPI counter: 1; Bead autofluor: 20917*; BoNT F protease: 6; BoNT A protease: inconclusive

How did C=CCn1c(=O)/c(=C/c2ccc(Cl)cc2)s/c1=C(\C#N)c1nnc2n1CCCCC2 do in these assays?
Mtb FBA inh: -2; Anthrax LF inh2: 0; GDH-TPI counter: 33*; Bead autofluor: 3223; BoNT F protease: -4; BoNT A protease: 0

Results for O=C(CSc1nnc(-c2ccccc2Cl)o1)Nc1ccc2c(c1)OCCO2 ?
Mtb FBA inh: 0; Anthrax LF inh2: -4; GDH-TPI counter: -11; Bead autofluor: 19436*; BoNT F protease: 0; BoNT A protease: 1

Screens as filed in PubChem BioAssay.
